Sampled rows, rich in hits. Any-hit rate of the full collection: about 11%.
FLuc inh = Firefly luciferase inhibition profiling of diverse chemical library using quantitative high-throughput screening; Luciferin 4-monooxygenase (Photinus pyralis), P08659; purified P. pyralis luciferase, luminescence, biochemical; Potency, µM (highest dose often 115 µM), usual class: inhibitors; hit rate 2.5% among 76,000; AID 1347043, 2019; also: nearly all actives have a fitted effect of over 65% in size
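Luminescence read by CCD imager after adding enzyme (10nM final) to wells holding compound, titrated in qHTS. Substrates 10uM each D-luciferin and ATP; buffer 50mM Tris acetate pH 7.5, 10mM Mg acetate, Tween-20, BSA.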
3T3 cytotox = Cytotoxic Profiling in NIH 3T3 Cell Line of Diverse Libraries Using Quantitative High-Throughput Screening | NIH 3T3 viability, CellTiter-Glo ATP luminescence, 48-72 h | Potency, µM (titrated, usually from 96.7 µM), for the others: at the top dose activity change, negative = cytotoxicity, most hits filed as inhibitors | hit rate 4.3% among 94,000; also: nearly all actives have a fitted effect of over 55% in size
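First NIH 3T3 cells are plated at 400 cells/well; next compound is pinned in; then plates incubate 48 or 72 hr at 37 °C; finally CellTiter-Glo is added and luminescence read after 10 min.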
NPR1 antag = Natriuretic polypeptide receptor (hNpr1) antagonism - Primary qHTS; HEK293 hNpr1 GloSensor cGMP, ANP-stimulated luminescence; hit rate 1.6% among 76,000; Potency, µM (titrated, usually from 46.3 µM), for inactives: at the top dose activity change, negative = inhibition, hits mostly inhibitors; calls by dose curve; also: nearly all actives have a fitted effect of over 60% in size
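HEK293 cells stably expressing human Npr1 and cGMP GloSensor pGS-40F, loaded 2 h with 2% GloSensor reagent, given compound 30 min at room temperature. Luminescence read before and 20 min after 0.1 nM hNppA.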
HEK293 tox = Cytotoxic Profiling in HEK 293 Cell Line of Diverse Libraries Using Quantitative High-Throughput Screening. HEK 293 viability, ATP luminescence (CellTiter-Glo), 48-72 h. Potency, µM (series often up to 115 µM), inactives show at the highest dose activity change, negative = cytotoxicity, most hits filed as inhibitors. hit rate 6.6% among 94,000; also: nearly all actives have a fitted effect of over 60% in size
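qHTS cytotoxicity; HEK 293, 250 cells/well; compound pinned; 48 or 72 hr, 37 degree Celsius, 5% CO2, 95% humidity; CellTiter-Glo, 10 min RT; luminescence (ATP).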
The depositor's hits bear a star; i = inactive; u = inconclusive; x = no result given; [ ] = remark or other dose. Unless noted, calls follow the shape of the dose curve; as a rule, active = well fitted curve in the direction sought with a large enough effect; inconclusive = small, poorly fitted or top-dose-only effect, or another doubt; inactive = no such curve, though single readings can be large; an effect the other way counts as inactive or inconclusive. % is scaled to controls: 0 for no effect and ±100 for the full control effect; potency is read from the fitted curve at half-maximal effect.

SMILES	FLuc inh	3T3 cytotox	NPR1 antag	HEK293 tox
COc1cccc(NC(=O)c2ccc3c(c2)NC(C)(COc2ccc4[nH]ccc4c2)CO3)c1 (stereo not drawn)	i	13µM*	-22%	25µM*
CN(C)CCOCC1(C)COc2ccc(C(=O)Nc3cccc(Cl)c3)cc2N1 (stereo not drawn)	45µM*	45µM*	-13%[70.6 µM]	63µM*
Cn1ncc2c(C(=O)NCc3ccc(C(F)(F)F)cc3)cc(-c3cccc(F)c3)nc21	x	45µM*	x	u
CCOC(=O)[C@H]1C[C@]2(CCCCN(CCOC)C2=O)N(C(C)=O)[C@H]1c1ccco1	x	u	x	32µM*
C[C@H]1CCCN1C(=O)c1nnc(CNc2ccccc2Cl)n1-c1ccccc1	i	100µM*	-29%[70.6 µM]	u
Cc1nn(-c2ccc(F)cc2)c(Oc2ccc(F)cc2F)c1CCC(=O)N1CCCC1	i	u	-2%	u
COc1ccccc1-c1cccc(C(=O)N2CCC[C@H]2C(=O)NC2CC2)c1	x	-1%	x	3%
COc1ccc(C2Cn3cnc(C(=O)N4CCC(C(=O)Nc5ccc(F)c(F)c5)CC4)c3CO2)cc1 (stereo not drawn)	i	-5%	-12%	-2%
COc1ccc(C(=O)Nc2ccc3c(N4CCCCC4)ncnc3c2)cc1	25µM*	u	1%	40µM*
CC(C)(Oc1nn(CCOc2ccccc2)c2ccccc12)C(=O)Nc1cccnc1	i	u	-21%[70.6 µM]	u
Cc1cc(C)cc(C(=O)N2CCN(c3cc(-c4ccc(Cl)cc4)[nH]n3)CC2)c1	i	40µM*	u	40µM*
CC1(O)CCCN(c2ccc(-c3nc(CCCc4ccccc4)no3)cn2)C1 (stereo not drawn)	35µM*	u	u	32µM*
Cc1ccc(C)c(-c2cc3c(=O)n(CCNC(=O)c4ccc(C#N)cc4)ccn3n2)c1	i	u	-23%	13µM*
COc1ccc(C(=O)NC(C(=O)N2CCCC2)C2CCN(C(=O)c3ccc(Cl)cc3)CC2)cc1 (stereo not drawn)	i	-8%	4%	u
CN(C)c1ccc(CN2CCNc3cc(Nc4ccccc4)ncc3C2)cc1	i	56µM*	-18%[70.6 µM]	u
COc1ccc(-c2noc([C@@H]3Cc4nc[nH]c4CN3C(=O)Nc3ccccc3)n2)cc1	32µM*	u	u	u
O=C(NCc1ccccc1F)C1CCN(c2ccnc3ccnn23)CC1	x	u	x	16µM*
CC(C)N1CCN(c2ccc3nnc(C4CCC4)n3n2)CC1	i	-4%	-3%	0%
O=C(c1nnc(CN2CCN(c3ccccn3)CC2)n1Cc1ccccc1)N1CCC[C@@H]1c1ccc(Br)cc1	i	u	-2%	45µM*
COc1ccccc1C(=O)N1CC(CNc2cccnc2)C2(C1)CN(c1ccccc1)C2 (stereo not drawn)	i	u	-6%[70.6 µM]	u
CN1CCN(c2ccc(-c3noc([C@@H]4CCCN4CCCc4ccccc4)n3)cn2)CC1	i	40µM*	4%[70.6 µM]	u
COc1ccc(-c2cc3c(cn2)CN(CCc2ccccc2)CCN3)cc1OC	71µM*	40µM*	-19%[70.6 µM]	63µM*
Cn1cccc1CN1CCC2(CC1)CC(=O)c1ccc(Cl)cc1O2	u	u	-12%[70.6 µM]	45µM*
Clc1ccccc1-c1cc(C2CCN(Cc3cc4n(n3)CCNC4)CC2)[nH]n1	i	u	0%	u
CS(=O)(=O)N1CCC(OCc2noc(C3CCCO3)n2)CC1 (stereo not drawn)	x	-8%	x	-6%
COc1ccc(-c2ccc3c(n2)CN(Cc2ccccc2F)C(=O)CO3)cc1OC	i	25µM*	-16%[70.6 µM]	50µM*
Cc1ccc(-c2cc3c(=O)n(CCNC(=O)Cc4ccccc4Cl)ccn3n2)c(C)c1	2.5µM*	-21%	-25%	-26%
O=C(CNC(=O)c1cccc(-c2ccsc2)c1)NCc1cccs1	x	u	x	-29%
O=C(NC1CCCCCCC1)C1CCN(C(=O)c2ncn3c2COC(c2ccccc2)C3)CC1 (stereo not drawn)	18µM*	1%	-22%	6%
Cc1nc2n(c1C(=O)Nc1cccc(Cl)c1C)CCC(Nc1ccc(F)cc1)C2 (stereo not drawn)	i	u	-1%[70.6 µM]	89µM*

Compound activity (PubChem)
